Potency data for 25 molecules are collected here from PubChem BioAssay (NCATS).

Results filed as inconclusive are left out. Calls of active or inactive are those of the source. Calls come from the whole dose curve; as a rule, active = well fitted inhibition curve with a large enough effect; inconclusive = small, poorly fitted or top-dose-only effect; inactive = flat fitted curve, though single readings scatter.

Common to all, as to assay: qHTS profiling for inhibitors of Plasmodium falciparum proliferation (AID 504749); note: nearly all actives have a fitted effect of over 60% in size
Common to all, as to conditions: P. falciparum in erythrocytes, SYBR Green DNA, 72 h; series mostly up to 28.7 µM
In general terms: In qHTS, concentration-response curves come from the screen itself.

One assay has as its system 3D7. The gist of the method:
(§1)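 Each compound contacts P. falciparum-infected red blood cells for 72 h at 37 C; lysis buffer (Tris, EDTA, saponin, Triton X, SYBR Green I) is added and fluorescence measured next morning; values normalized to controls.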

Another assay deals with ATS189. The method in brief: as §1
For the next assay, the system named is C2A. The method in brief: as §1
A further assay relates to CP191. The method in brief: as §1
The subject of the next assay is CP192. The method in brief: as §1
In a further assay the test system is 7G8. The gist of the method: as §1
For another assay, the system named is AS120. The method in brief: as §1
For another assay, the system named is AA1029. The method in brief:
as §1

The test system of the next assay is ATS95. The method in brief:
as §1

A further assay relates to CP185. The gist of the method: as §1
Potency is the fitted concentration of half-maximal effect.

In the case of `CC(C)COCC(CN(Cc1ccccc1)c1ccccc1)N1CCCC1` (configuration not stated), the Potency entry in the assay with 3D7, with ATS189, with C2A, with CP191 and in the assay on CP192 was “inactive” in each case.

Regarding `COCCOC(=O)C1=C(C)NC(C)=C(C(=O)OC(C)C)C1c1cccc([N+](=O)[O-])c1` (configuration not stated), the results for the Potency in the assay with 7G8 and in the assay with AS120 were 11.2 µM (active) and 7.94 µM (active), respectively. For the same molecule, the Potency result with C2A was “inactive”.

Turning to `O=C(CCCN1CCC(O)(c2cccc(C(F)(F)F)c2)CC1)c1ccc(F)cc1`, the Potency was 3.98 µM (active) with 7G8; 7.08 µM (active) with AA1029; 7.94 µM (active) with AS120; 8.91 µM (active) with ATS189; 10 µM (active) in the assay on ATS95; 11.2 µM (active) in the assay on C2A. Besides, the Potency in the assay with CP191 is 7.94 µM (active).

On to `Nc1nc(N)c2nc(-c3ccccc3)c(N)nc2n1`, for which, in the assay with 3D7, the Potency is 7.08 µM (active). Besides, the Potency entry with AA1029, in the assay on AS120, with ATS189, in the assay with ATS95, in the assay on C2A and with CP185 was “inactive” each time. The Potency entry with CP191 and with CP192 was “inactive” in each case.

For `C[n+]1cc2c3c(ccc2c2ccc4cc5c(cc4c21)OCO5)OCO3`, the Potency result in the assay with AA1029, with AS120, in the assay on ATS95, in the assay with C2A, in the assay on CP185 and with CP192 was “inactive” in each case.

Regarding `NC1=NCC2c3ccccc3Cc3ccccc3N12` (configuration not stated), the Potency result in the assay with 3D7, in the assay on AA1029, in the assay with AS120, in the assay with ATS189, in the assay with ATS95 and in the assay on C2A was “inactive” each time. The Potency entry in the assay on CP185 and with CP192 was “inactive” in each case.

For `COC(=O)[C@@H](N)Cc1ccc(O)c(O)c1`, the Potency entry with AA1029, in the assay on AS120, in the assay with ATS189, with ATS95, in the assay with CP185 and with CP191 was “inactive” each time. Moreover, the Potency entry with CP192 is “inactive”.

Take `CN1CCN(C2=Nc3ccccc3Oc3ccc(Cl)cc32)CC1`: the Potency result with 3D7, with AA1029, in the assay with AS120, in the assay with ATS189, in the assay with ATS95 and in the assay with C2A was “inactive” each time. Moreover, the Potency result in the assay on CP185, in the assay with CP191 and in the assay on CP192 was “inactive” throughout.

`CCCCCCCC/C=C\CCCCCCCC(=O)NCc1ccc(O)c(OC)c1`: the Potency with ATS189 was 8.91 µM (active); with CP185, 11.2 µM (active); with CP191 it was 12.6 µM (active). Moreover, in the assay on CP192, the Potency result is “inactive”.

As for `CN(C)CCCN1c2ccccc2Sc2ccc(C(F)(F)F)cc21`, the Potency in the assay with 7G8 was 5.01 µM (active). Further, the Potency result in the assay with ATS95, with C2A and in the assay with CP192 was “inactive” throughout.

As to `CC(C)[N+](C)(CCOC(=O)C1c2ccccc2Oc2ccccc21)C(C)C`, in the assay on CP185, the Potency entry is “inactive”.

For `Brc1c(NC2=NCCN2)ccc2nccnc12`, the Potency with 7G8 was 11.2 µM (active). The Potency entry in the assay with AA1029, with AS120, in the assay with ATS95, in the assay with C2A, in the assay on CP185 and in the assay with CP192 was “inactive” each time.

For `NC(N)=NC(=O)Cc1c(Cl)cccc1Cl`, the Potency result in the assay with 3D7 was “inactive”. Besides, the Potency was 12.6 µM (active) with 7G8 and 8.91 µM (active) in the assay on CP191.

Consider `C[C@]12CCC(=O)C=C1CC[C@@H]1[C@@H]2CC[C@@]2(C)[C@H]1CC[C@]2(O)C(=O)CO`, for which the Potency result with 3D7, in the assay on AA1029, with AS120, with ATS189, with ATS95 and in the assay with C2A was “inactive” in each case. Further, the Potency entry in the assay with CP185, with CP191 and in the assay on CP192 was “inactive” in each case.

As for `CCN(CC)CCOCCOC(=O)C1(c2ccccc2)CCCC1`, the Potency in the assay with 7G8 is 1.78 µM (active); with AS120 it was 12.6 µM (active); with ATS189, 7.08 µM (active); in the assay with ATS95, 11.2 µM (active); with CP191, 7.94 µM (active). Besides, the Potency entry in the assay with AA1029, with CP185 and with CP192 was “inactive” throughout.

Take `CN(C)CC[C@@H](c1ccc(Br)cc1)c1ccccn1`: the Potency result with 3D7, in the assay on ATS189, in the assay with C2A and in the assay with CP192 was “inactive” in each case. For the same molecule, the Potency in the assay with 7G8 is 8.91 µM (active).

Consider `NC(Cc1ccc(Cl)cc1)C(=O)O` (configuration not stated), for which the Potency result with 3D7, with AA1029, in the assay with AS120, with ATS189, with ATS95 and with C2A was “inactive” throughout. Besides, the Potency entry in the assay on CP185, in the assay with CP191 and in the assay with CP192 was “inactive” throughout.

Turning to `CN(C)C/C=C(/c1ccc(Br)cc1)c1cccnc1`, the Potency entry in the assay with 3D7, in the assay with ATS189, with C2A and with CP185 was “inactive” in each case. Further, the Potency in the assay on 7G8 is 8.91 µM (active).

As for `CN(C)CCOC(=O)COc1ccc(Cl)cc1`, the Potency result with 7G8, in the assay on AA1029, with AS120, in the assay on ATS189, in the assay with ATS95 and in the assay on C2A was “inactive” in each case. The Potency entry in the assay with CP185, with CP191 and with CP192 was “inactive” in each case.

Regarding `Cc1nc2ccccn2c(=O)c1CCN1CCC(C(=O)c2ccc(F)cc2)CC1`, the Potency result with 3D7, in the assay on AS120, in the assay with CP185 and in the assay on CP192 was “inactive” each time. Further, the Potency is 14.1 µM (active) in the assay with 7G8 and 7.94 µM (active) in the assay on CP191.

With `CN(C)CCN(Cc1cccs1)c1ccccn1`, the Potency entry with 3D7 and in the assay with CP191 was “inactive” throughout. Besides, the Potency in the assay with AA1029 is 10 µM (active); in the assay with AS120 it was 12.6 µM (active).

As to `C#CCN(C)CCCOc1ccc(Cl)cc1Cl`, the Potency entry in the assay with 3D7, in the assay with AA1029, with AS120, in the assay on ATS189, in the assay on ATS95 and with C2A was “inactive” throughout. For the same molecule, the Potency entry in the assay on CP185, in the assay on CP191 and in the assay with CP192 was “inactive” in each case.

`COCCCC/C(=N\OCCN)c1ccc(C(F)(F)F)cc1`: the Potency entry in the assay on 3D7 and in the assay with ATS189 was “inactive” throughout. Also, the Potency in the assay with 7G8 was 10 µM (active).

With `Cc1nc2sccn2c(=O)c1CCN1CCC(=C(c2ccc(F)cc2)c2ccc(F)cc2)CC1`, the Potency is 10 µM (active) in the assay on 7G8 and 11.2 µM (active) with AS120. The Potency result in the assay on CP192 is “inactive”.

As for `CC1=C(C)C(=O)C(CCCCC#CCCCC#CCO)=C(C)C1=O`, the Potency is 12.6 µM (active) in the assay with 3D7, 2.51 µM (active) in the assay on 7G8, 6.31 µM (active) in the assay on AS120 and 10 µM (active) in the assay with C2A.
